Data on 95 molecules can be found in PubChem BioAssay AID1531 (NMMLSC, 2009).

In all, about 290,000 compounds went through this assay and about 3,300 (1.1%) were called active. Many of the other results were omitted from the sample, so actives are more common in it than they were. A number with no mark means an inactive call. No stated cut-off is given here; in the data, active means binding response below about 67% or above about 130%; inconclusive means no clear call, values can overlap the other calls; inactive means in between.

This assay addresses Mitogen-activated protein kinase kinase kinase 2 (Homo sapiens) (UniProt Q9Y2U5). The assay can be described thus: wildtype MEKK2 PB1-MEK5 interaction, increase or decrease – biochemical, multiplex bead flow cytometry, Alexa488-MEK5, primary screen (AID 1531). The note with it: Alexa488-MEK5 binding to MEKK2 WT, at 10 µM, actives lie on both sides. Background: Flow cytometry measures light scatter and fluorescence of single cells or particles in a stream.
On to `S=C(NCc1ccc(Cl)cc1)NC1CCCCC1`, for which the binding response (% of control) was 106%.

As for `COC(=O)C1(C)CC1(c1ccccc1)c1ccccc1` (stereo not given), the binding response (% of control) was 104%.

In the case of `CCC(C)OC(=O)C(C)Oc1ccc(-c2ccccc2)cc1` (stereo not given), the binding response (% of control) was 2% [inhibitor] (active).

As to `N=c1c2c(-c3ccccc3)c(-c3ccccc3)n(Cc3ccccc3)c2ncn1CCCO`, the binding response (% of control) is 155% (active).

Consider `CCN(CC(=O)NCC(=O)Nc1cccc(C)c1C)Cc1ccccc1`, for which the binding response (% of control) was 103%.

`O=C1CCN(Cc2ccccc2)CCN1[C@H](CSc1ccccc1)c1ccccc1`: the binding response (% of control) was 90%.

Take `Cc1nc2sccn2c(=O)c1S(=O)(=O)NCCc1ccccc1`: the binding response (% of control) was 99%.

As to `COc1ccc(NC2CCCN(C(=O)c3ccncc3)C2)cc1` (stereo not given), the binding response (% of control) was 97%.

Consider `CCOC(=O)c1c(-c2cccc(C)c2)csc1NC(=O)c1c(-c2ccccc2)noc1C`, for which the binding response (% of control) is 84%.

For `CC(C)(C)n1nc(Cc2cccc3ccccc23)c(C#N)c1N`, the binding response (% of control) was 98%.

Turning to `O=C1NCC(=O)N(Cc2ccccc2)/C1=C/c1ccccc1`, the binding response (% of control) was -4% [inhibitor] (active).

`CC1CC(C)CN(S(=O)(=O)c2cccc3nonc23)C1` (stereo not given): the binding response (% of control) was 109%.

On to `O=C(CNC(=O)c1ccc(Br)o1)Nc1ccccc1`, for which the binding response (% of control) was 99%.

For `Cn1cc(CCC(=O)NC2CC2)c2ccccc21`, the binding response (% of control) was 96%.

Take `CC(Sc1nnc(CNC(=O)c2ccccc2F)n1C)C(=O)Nc1nccs1` (stereo not given): the binding response (% of control) is 101%.

Consider `COC(=O)c1[nH]c2ccccc2c1NC(=O)CN1CCCc2ccccc21`, for which the binding response (% of control) was -2% (active).

Turning to `O=C(Cn1cnc2ccccc21)Nc1ccccc1-c1ccccc1`, the binding response (% of control) was 115%.

With `CCC1=Nc2cc(C(=O)NCCCN3CCOCC3)ccc2Sc2ccc(Br)cc21`, the binding response (% of control) is 108%.

Turning to `COc1ccc(-c2nc3c(s2)CCc2onc(-c4ccc(Br)cc4)c2-3)cc1`, the binding response (% of control) was 95%.

For the molecule `COc1cccc(N(CC(=O)NC2CCCCCC2)S(=O)(=O)c2ccccc2)c1`, the binding response (% of control) was 111%.

As to `Cn1ccnc1-c1nnn(-c2ccc(F)cc2)n1`, the binding response (% of control) is 97%.

Turning to `CCc1cccc(CC)c1NC(=S)NCc1ccc2[nH]c(C)cc2c1`, the binding response (% of control) was 102%.

`COc1cccc(OCCCN2CCCCCC2)c1`: the binding response (% of control) was 102%.

As for `COc1ccc(-c2c(NC(=O)c3ccco3)oc3ccc(Cl)cc3c2=O)cc1`, the binding response (% of control) is 104%.

Consider `CC1(C)Cc2c(sc(NC(=O)C(=O)N3CCOCC3)c2C#N)CO1`, for which the binding response (% of control) is 95%.

In the case of `O=C(CCCn1c(=O)[nH]c2cc(Cl)ccc2c1=O)NCCN1CCN(c2ccccc2)CC1`, the binding response (% of control) is 97%.

In the case of `COc1ccc(N=C2SC(C(=O)Nc3ccc(F)cc3)CC(=O)N2C)cc1` (stereo not given), the binding response (% of control) is 97%.

For the molecule `CCC1=Nc2cc(C(=O)NCCN3CCCC3)ccc2Sc2ccc(C)cc21`, the binding response (% of control) is 155% (active).

With `O=C(NC(=S)NC1CCCCC1)c1ccc(Cl)cc1`, the binding response (% of control) is 103%.

As for `O=C(COc1ccc([N+](=O)[O-])cc1)Nc1cccc(C(=O)Nc2ccccc2C(=O)O)c1`, the binding response (% of control) is 94%.

With `COc1ccc(C2CC(c3cccs3)=NN2C(=O)CCC(=O)O)cc1OC` (stereo not given), the binding response (% of control) was 108%.

With `O=C(c1ccco1)N1CCN(C(=S)Nc2cc(F)cc(F)c2)CC1`, the binding response (% of control) is 102%.

Consider `CCOC(=O)c1ccc(Nc2cc3ccccc3c(=O)[nH]2)cc1`, for which the binding response (% of control) was 99%.

Take `Cc1ccc(OCc2nc3ccccc3n2C)cc1`: the binding response (% of control) was 103%.

As for `COc1ccc(S(=O)(=O)NC(C)C(=O)NCc2ccncc2)cc1Cl` (stereo not given), the binding response (% of control) is 98%.

Take `CCOC(=O)C1(CCOc2ccccc2)CCN(Cc2cc(OC)c(O)cc2Cl)CC1`: the binding response (% of control) is 126%.

As to `CCOC(=O)c1ccc(NC(=O)c2c(N)n(C)c(=O)[nH]c2=O)cc1`, the binding response (% of control) was 98%.

For the molecule `O=C(NC1CC1)C1=C[C@H](c2coc3ccccc3c2=O)C[C@H](OCCCCO)O1`, the binding response (% of control) is 108%.

For the molecule `Cc1cc(C)n(CC(O)COc2ccc(C(C)(C)C)cc2)n1` (stereo not given), the binding response (% of control) is 107%.

As for `CCOc1ccc2nc(N(CCCN(C)C)C(=O)c3ccc(C(=O)c4ccccc4)cc3)sc2c1`, the binding response (% of control) was 155% (active).

Consider `COC(=O)c1[nH]c2cccc(C)c2c1NC(=O)CN1CCCc2ccccc21`, for which the binding response (% of control) is 18% [inhibitor] (active).

For the molecule `Cc1ccccc1OCC(O)CN1CCN(c2ccccn2)CC1` (stereo not given), the binding response (% of control) is 99%.

On to `N#Cc1c(Cl)nc(-c2cccnc2)nc1-c1ccccc1`, for which the binding response (% of control) is 106%.

Regarding `CCC(Cc1ccccc1)NS(=O)(=O)c1ccc2c(c1)NC(=O)CS2` (stereo not given), the binding response (% of control) was 102%.

Take `CCOC(=O)CSc1nc2ccc(C)cc2n2cnnc12`: the binding response (% of control) is 96%.

In the case of `COc1cccc(CNC(=O)C2CC(=O)N(C3CCCCCCC3)C2)c1` (stereo not given), the binding response (% of control) is 94%.

Regarding `CC(NC(=O)C1CCCN(S(=O)(=O)c2ccc(-n3cnnn3)cc2)C1)c1ccc(F)cc1` (stereo not given), the binding response (% of control) was 108%.

On to `Cc1nc(-c2ccc(Cl)cc2)sc1C1(C)CC(c2ccc(Br)cc2)=NO1` (stereo not given), for which the binding response (% of control) is 95%.

On to `CC(C)(C)C(=O)c1cnc(Nc2ccccc2)s1`, for which the binding response (% of control) is 100%.

Consider `CC(Sc1nc2cc(Cl)ccc2s1)C(=O)Nc1ccc2c(c1)OCO2` (stereo not given), for which the binding response (% of control) was 78%.

Regarding `OC(CNCc1ccc2c(c1)OCO2)COc1ccccc1` (stereo not given), the binding response (% of control) is 93%.

For `CCOC(=O)C(Cc1ccc(N)cc1)N1C(=O)c2ccccc2C1=O` (stereo not given), the binding response (% of control) was 106%.

Turning to `COCOc1cc(O)c(C(=O)/C=C/c2ccc(OCOC)c(OCOC)c2)c(OCOC)c1`, the binding response (% of control) is 111%.

Take `C=CCOC(=O)C1=C[C@H](c2ccc(Br)cc2)C[C@H](OCCCCO)O1`: the binding response (% of control) was 95%.

For `Cc1nn(-c2ccccc2)c(C)c1NC(=O)COc1ccc(Cl)cc1Cl`, the binding response (% of control) is 103%.

As for `COc1ccc(CNC(=O)c2ccc(Br)s2)cc1OC`, the binding response (% of control) is 96%.

`Cc1cccc(NC(=O)c2cccc(C(F)(F)F)c2)c1`: the binding response (% of control) was 91%.

On to `O=C(Nc1cnn(Cc2ccc(Cl)cc2)c1)C1CCCC1`, for which the binding response (% of control) is 110%.

As to `Cc1noc(C)c1S(=O)(=O)N(C)Cc1ccccc1`, the binding response (% of control) is 5% [inhibitor] (active).

With `CC(C)C[C@H](NC(=O)C1CCC(CNC(=O)[C@@H]2CCCN2C(=O)OC(C)(C)C)CC1)C(=O)O` (stereo not given in full), the binding response (% of control) was 103%.

As for `CC(C)OCCCNC(=O)C1CC(=O)N(C2CCCCCCC2)C1` (stereo not given), the binding response (% of control) was 100%.

In the case of `Cn1c(C(=O)NCCc2ccsc2)cc2c(=O)n(C)c3ccccc3c21`, the binding response (% of control) is 97%.

`COc1ccc(CN2CC[C@H]3C=CC[C@@H](C(=O)N4CCOCC4)[C@H]3C2=O)cc1OC`: the binding response (% of control) is 99%.

`Cc1ccc2c(c1)C1CN(C)CCC1N2S(=O)(=O)c1ccc(Oc2ccc([N+](=O)[O-])cc2)cc1` (stereo not given): the binding response (% of control) is 201% (active).

For the molecule `CC1(C)c2[nH]c3ccccc3c2C[C@H]2C(=O)N(N)CC(=O)N21`, the binding response (% of control) was 110%.

As for `CC(C(=O)N1CCN(c2ccccc2F)CC1)c1ccc([N+](=O)[O-])cc1` (stereo not given), the binding response (% of control) is 111%.

Turning to `C(=N\N1CCN(c2ccccn2)CC1)/C1=C(N2CCOCC2)C(=C/c2ccccc2)/CC1`, the binding response (% of control) is 104%.

Consider `N#CCSc1nc(-c2ccccc2)nc2ccc(F)cc12`, for which the binding response (% of control) is 100%.

Turning to `Cc1ccc(NC(=S)N(CCCN2CCCC2)Cc2cccn2Cc2ccc(Cl)cc2)cc1`, the binding response (% of control) was 181% (active).

For `Cc1ccccc1N(C(=O)CNC(=O)c1cccs1)C(C(=O)NC1CCCC1)c1ccncc1` (stereo not given), the binding response (% of control) was 98%.

Turning to `OCC1(CCc2ccccc2)CCN(Cc2ccc3nsnc3c2)CC1`, the binding response (% of control) was 89%.

As for `O=C(Nc1ccccc1-c1ccccc1)c1ccccc1[N+](=O)[O-]`, the binding response (% of control) is 106%.

Turning to `CCN(CC)CCC(c1ccc2c(c1)OCO2)c1c(OC)cc(OC)c2c(-c3ccccc3)cc(=O)oc12` (stereo not given), the binding response (% of control) is 137% (active).

As to `COc1cc(/C=C2\SC(=S)N(Nc3ncc(C(F)(F)F)cc3Cl)C2=O)cc(OC)c1OC`, the binding response (% of control) is 61% [inhibitor] (active).

`Cc1cc(C)cc(C(=O)NC(CC(N)=O)c2ccc(N3CCC(N4CCCCC4)CC3)c([N+](=O)[O-])c2)c1` (stereo not given): the binding response (% of control) was 105%.

With `O=C(Cn1cnc([N+](=O)[O-])n1)NCCc1ccccc1`, the binding response (% of control) was 100%.

`COc1ccc(-c2noc(CNC(=O)C(C)Oc3ccccc3)n2)cc1` (stereo not given): the binding response (% of control) is 98%.

With `COC(=O)C(C)NC(=O)COc1ccc2ccccc2c1` (stereo not given), the binding response (% of control) was 95%.

Regarding `CCOC(=O)c1c(-c2ccccc2)csc1NC(=S)NC(=O)c1ccccc1`, the binding response (% of control) is 13% [inhibitor] (active).

As to `CCC(C(=O)NCc1cccnc1)n1nc(C)c2sc3ccccc3c2c1=O` (stereo not given), the binding response (% of control) was 103%.

`COC(C[C@@H]1O[C@@H]1C(=O)[C@@H](C)OCc1ccccc1)OC`: the binding response (% of control) was 97%.

In the case of `Cn1ccc(=Nc2ccc(NC(=O)c3ccc(N=c4ccn(C)c5ccc([N+](=O)[O-])cc45)cc3)cc2)cc1`, the binding response (% of control) was 146% (active).

On to `O=C(CN1C(=O)S/C(=C\c2ccccc2Cl)C1=O)NC1C=CS(=O)(=O)C1` (stereo not given), for which the binding response (% of control) is 101%.

As for `Cc1cc(/C=C2/C(=N)N3C(=NC2=O)SN=C3S(C)(=O)=O)c(C)n1-c1ccccc1`, the binding response (% of control) was -2% (active).

As for `Cc1cc(OCC(=O)Nc2c(C)n(C)n(-c3ccccc3)c2=O)ccc1[N+](=O)[O-]`, the binding response (% of control) is 97%.

For `O=C(CN(Cc1ccccc1)C(=O)CCC(=O)Nc1ccccn1)NCCc1ccccc1`, the binding response (% of control) was 107%.

As to `O=C(Cc1cccs1)Nc1cccc(-c2nc3ccccc3[nH]2)c1`, the binding response (% of control) was 95%.

As to `COC(=O)C(C)n1cnc2c(nnn2-c2cccc(Cl)c2)c1=O` (stereo not given), the binding response (% of control) was 106%.

For the molecule `CCOc1ccc2nc(N(CCN(C)C)C(=O)c3ccc4ccccc4c3)sc2c1`, the binding response (% of control) is 129%.

`COc1ccc(C)cc1Nc1n[n+](-c2ccccc2)c(-c2cccc(Cl)c2Cl)s1`: the binding response (% of control) is 120%.

For the molecule `Cc1cccc(NC(=O)Nc2cccc(Oc3c(F)c(F)c(F)c(F)c3F)c2)c1`, the binding response (% of control) is 235% (active).

Take `CN1CCN(CCCNC(=O)c2ccc(/C=C3\Oc4ccccc4N(Cc4ccc(Cl)cc4)C3=O)cc2)CC1`: the binding response (% of control) was 171% (active).

Turning to `Cc1nc(N=C(N)N)nc2c(C)cccc12`, the binding response (% of control) was 145% (active).

For the molecule `COc1ccc(CNC(=O)C2CCN(S(C)(=O)=O)CC2)cc1`, the binding response (% of control) is 42% [inhibitor] (active).

Consider `CCOC(=O)c1ccc(N2C(=O)CC(N3CCN(C(=O)c4ccccc4)CC3)C2=O)cc1` (stereo not given), for which the binding response (% of control) is 96%.
